Records with an inconclusive call do not appear. Activity calls are given as the source filed them. The calls were made as follows, unless noted: active = hit-call score of the fitted dose curve at least 0.9, where 1 is the maximum; inconclusive = response in the unintended direction; inactive = score below 0.9.
Legend:
[1] = target: Estrogen receptor (Homo sapiens) (UniProt P03372); experiment: ATG_ERa_TRANS: Attagene TRANS-FACTORIAL HepG2 Assay for human Estrogen Receptor alpha (ERa) (AID 2282970); conditions: HepG2 Attagene TRANS ERa GAL4 reporter, mRNA
Estrogen receptor (Homo sapiens), sequence (P03372 whole entry, looked up, the tested form may be a part): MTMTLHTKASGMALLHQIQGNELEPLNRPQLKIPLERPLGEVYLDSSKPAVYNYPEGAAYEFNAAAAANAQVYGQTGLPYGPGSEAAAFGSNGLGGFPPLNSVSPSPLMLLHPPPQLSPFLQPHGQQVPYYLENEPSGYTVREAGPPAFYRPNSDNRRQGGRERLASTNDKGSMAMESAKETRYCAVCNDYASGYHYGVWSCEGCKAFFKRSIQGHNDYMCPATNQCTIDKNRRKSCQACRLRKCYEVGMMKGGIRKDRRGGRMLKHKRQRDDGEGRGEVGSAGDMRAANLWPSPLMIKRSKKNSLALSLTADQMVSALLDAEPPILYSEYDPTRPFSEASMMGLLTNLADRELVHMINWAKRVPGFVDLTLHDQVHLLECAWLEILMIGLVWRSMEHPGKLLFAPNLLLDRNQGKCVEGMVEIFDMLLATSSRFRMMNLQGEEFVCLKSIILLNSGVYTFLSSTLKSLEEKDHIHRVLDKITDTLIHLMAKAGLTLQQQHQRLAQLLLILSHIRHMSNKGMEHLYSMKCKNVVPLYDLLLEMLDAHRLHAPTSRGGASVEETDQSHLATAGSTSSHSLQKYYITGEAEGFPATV
How it was run: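 Human liver HepG2, transient transfection of multiple GAL4-UAS reporter units; TRANS format (exogenous NR-Gal4 chimera). 24 h dosing. Readout: reporter mRNA, RT-PCR, 6-FAM primer extension, HpaI digest, capillary electrophoresis. Positive direction vs DMSO.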

[2] = target: Steroid hormone receptor ERR1 (Homo sapiens) (UniProt P11474); experiment: ATG_ERRa_TRANS: Attagene TRANS-FACTORIAL HepG2 Assay for human Estrogen-Related Receptor alpha (ERRa) (AID 2282971); conditions: HepG2 Attagene TRANS reporter, ERRa transactivation
Steroid hormone receptor ERR1 (Homo sapiens), sequence (P11474 whole entry, looked up, the tested form may be a part): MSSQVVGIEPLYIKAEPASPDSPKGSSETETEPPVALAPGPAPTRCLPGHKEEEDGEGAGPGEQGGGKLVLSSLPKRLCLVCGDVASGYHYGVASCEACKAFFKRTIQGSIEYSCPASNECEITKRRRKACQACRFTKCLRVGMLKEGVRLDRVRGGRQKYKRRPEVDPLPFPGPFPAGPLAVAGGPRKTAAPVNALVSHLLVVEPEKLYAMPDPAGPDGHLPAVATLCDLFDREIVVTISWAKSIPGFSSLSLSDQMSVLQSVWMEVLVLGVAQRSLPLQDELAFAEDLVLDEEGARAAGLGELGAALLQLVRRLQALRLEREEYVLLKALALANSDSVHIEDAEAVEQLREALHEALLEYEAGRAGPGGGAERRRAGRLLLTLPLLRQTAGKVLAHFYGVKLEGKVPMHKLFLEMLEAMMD
How it was run: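 Reporter transcript induction was quantified by RT-PCR and capillary electrophoresis of FAM-labelled, HpaI-cut products after 24 h treatment of HepG2 cells carrying transiently transfected GAL4-UAS reporter units and an exogenous ERRa-Gal4 fusion; activity scored as increase over DMSO.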

[3] = target: Glucocorticoid receptor (Homo sapiens) (UniProt P04150); experiment: ATG_GR_TRANS: Attagene TRANS-FACTORIAL HepG2 Assay for human Glucocorticoid Receptor (GR) (AID 2282978); conditions: HepG2 Attagene TRANS GR reporter, mRNA transcription;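 also: activators score as hits since higher reporter transcript over DMSO is fitted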
Glucocorticoid receptor (Homo sapiens), sequence (P04150 whole entry, looked up, the tested form may be a part): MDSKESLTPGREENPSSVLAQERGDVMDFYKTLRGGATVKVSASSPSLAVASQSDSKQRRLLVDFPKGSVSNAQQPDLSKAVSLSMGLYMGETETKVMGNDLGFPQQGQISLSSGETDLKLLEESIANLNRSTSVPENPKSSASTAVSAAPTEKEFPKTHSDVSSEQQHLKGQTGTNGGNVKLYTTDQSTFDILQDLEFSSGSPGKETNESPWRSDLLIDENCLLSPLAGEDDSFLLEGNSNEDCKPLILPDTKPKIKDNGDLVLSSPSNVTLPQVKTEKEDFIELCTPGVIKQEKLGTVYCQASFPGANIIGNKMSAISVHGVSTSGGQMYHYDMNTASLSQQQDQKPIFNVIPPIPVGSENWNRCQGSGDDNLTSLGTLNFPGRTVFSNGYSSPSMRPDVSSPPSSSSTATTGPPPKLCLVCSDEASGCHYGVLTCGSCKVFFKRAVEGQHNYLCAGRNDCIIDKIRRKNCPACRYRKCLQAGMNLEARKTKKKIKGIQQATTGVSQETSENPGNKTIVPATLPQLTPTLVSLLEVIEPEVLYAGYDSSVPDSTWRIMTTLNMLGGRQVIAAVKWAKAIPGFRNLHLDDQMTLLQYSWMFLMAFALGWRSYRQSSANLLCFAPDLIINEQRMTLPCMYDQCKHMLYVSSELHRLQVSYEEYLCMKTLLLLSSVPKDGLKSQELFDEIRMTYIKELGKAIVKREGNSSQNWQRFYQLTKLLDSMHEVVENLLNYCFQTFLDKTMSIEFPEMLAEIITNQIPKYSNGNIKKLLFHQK
How it was run: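 HepG2 cells transiently transfected with GAL4-UAS reporter units and exogenous GR-Gal4 chimera, dosed 24 h. Reporter mRNA by RT-PCR, FAM labeling, HpaI digest and capillary electrophoresis; gain-of-signal fit versus DMSO.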

[4] = target: Bile acid receptor (Homo sapiens) (UniProt Q96RI1); experiment: ATG_FXR_TRANS: Attagene TRANS-FACTORIAL HepG2 Assay for Farnesoid X Receptor (FXR) (AID 2282979); conditions: HepG2 Attagene TRANS FXR-GAL4 reporter transcription;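 also: hits raise reporter mRNA above DMSO so AC50 marks FXR activation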
Bile acid receptor (Homo sapiens), sequence (Q96RI1 whole entry, looked up, the tested form may be a part): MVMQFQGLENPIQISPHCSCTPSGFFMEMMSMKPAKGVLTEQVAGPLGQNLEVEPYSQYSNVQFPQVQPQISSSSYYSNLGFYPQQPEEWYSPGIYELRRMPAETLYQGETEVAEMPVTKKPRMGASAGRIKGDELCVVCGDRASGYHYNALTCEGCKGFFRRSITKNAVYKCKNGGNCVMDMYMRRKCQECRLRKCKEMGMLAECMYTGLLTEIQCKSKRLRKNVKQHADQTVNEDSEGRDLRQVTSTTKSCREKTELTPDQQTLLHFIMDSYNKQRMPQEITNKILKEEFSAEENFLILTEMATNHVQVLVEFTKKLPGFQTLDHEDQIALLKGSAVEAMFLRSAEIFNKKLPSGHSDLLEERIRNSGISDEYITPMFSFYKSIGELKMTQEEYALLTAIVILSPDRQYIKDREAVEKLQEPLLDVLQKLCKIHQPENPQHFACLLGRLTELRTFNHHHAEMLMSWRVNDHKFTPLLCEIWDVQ
How it was run: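 Transient transfection of HepG2 with multiplexed GAL4-UAS reporter units; exogenous FXR-GAL4 chimera. Dose 24 h → TriZol RNA → oligo(dT) RT → PCR, 6-FAM primer extension, HpaI cut → CE. Gain vs DMSO.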

[5] = BSK_3C_TissueFactor: BioMAP Diversity Plus: 3C Assay for Tissue Factor Biomarker Activity (AID 2282997; active = hit-call score of the fitted dose curve at least 0.9, where 1 is the maximum; inactive = score below 0.9); conditions: BioMAP 3C HUVEC, tissue factor biomarker readout; actives raise or lower the signal
How it was run: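 ELISA read-out of Tissue Factor levels on human umbilical vein endothelium collected 24 h after chemical dosing. Gain or loss of signal was fitted relative to DMSO.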

[6] = BSK_3C_uPAR: BioMAP Diversity Plus: 3C Assay for Urokinase-type plasminogen activator receptor (uPAR) Biomarker Activity (AID 2282998; active = hit-call score of the fitted dose curve at least 0.9, where 1 is the maximum; inactive = score below 0.9); conditions: BioMAP 3C HUVEC, uPAR biomarker ELISA; actives raise or lower the signal
How it was run: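 ELISA readout of uPAR on human vascular endothelium (umbilical vein primary cells), taken 24 h after chemical dosing. Increases and decreases are both fitted relative to DMSO vehicle.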

[7] = BSK_3C_VCAM1: BioMAP Diversity Plus: 3C Assay for Vascular cell adhesion molecule 1 (VCAM1) Biomarker Activity (AID 2282999; active = hit-call score of the fitted dose curve at least 0.9, where 1 is the maximum; inactive = score below 0.9); conditions: BioMAP 3C HUVEC, VCAM1 ELISA, cytokine-stimulated; actives raise or lower the signal
How it was run: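 Human umbilical vein endothelial cells (3C system), biomarker read by ELISA 24 h after dosing; bidirectional fit against DMSO baseline. Cytotoxicity tracked by SRB total-protein staining in parallel cultures at biomarker time.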

[8] = BSK_4H_Eotaxin3: BioMAP Diversity Plus: 4H Assay for Eotaxin 3 Biomarker Activity (AID 2283000; active = hit-call score of the fitted dose curve at least 0.9, where 1 is the maximum; inactive = score below 0.9); conditions: primary human endothelial cells (HUVEC); actives raise or lower the signal
How it was run: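 Chemicals were added to human umbilical vein endothelium cultures, and Eotaxin-3 was quantified by ELISA at 24 h. Values were derived by bidirectional fitting with DMSO serving as negative control and activity baseline.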

[9] = BSK_3C_Proliferation: Cell Proliferation Assessment in the BioMAP Diversity Plus: 3C Assay (AID 2283006; active = hit-call score of the fitted dose curve at least 0.9, where 1 is the maximum; inactive = score below 0.9;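 as to AC50: potency may reflect either rise or fall in cell number versus DMSO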); conditions: primary human endothelial cells (HUVEC)
How it was run: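 Human umbilical vein endothelial cells were grown sub-confluent and exposed to chemical for 48 h, then fixed with 10% TCA and stained with 0.1% sulforhodamine B; absorbance at 560 nm gave relative cell number, fitted bidirectionally against DMSO baseline.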

[10] = read-out: E-selectin (Homo sapiens) (UniProt P16581); experiment: BSK_3C_Eselectin: BioMAP Diversity Plus: 3C Assay for Eselectin Biomarker Activity (AID 2283015; active = hit-call score of the fitted dose curve at least 0.9, where 1 is the maximum; inactive = score below 0.9); conditions: primary human endothelial cells (HUVEC); actives raise or lower the signal
How it was run: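 ELISA read-out of E-selectin on endothelial monolayers after 24 h chemical treatment. Human umbilical vein primary cells served as the system, with DMSO defining baseline activity for bidirectional fitting.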

[11] = read-out: Interleukin-1 alpha (IL1a), IL1A (gene 3552); experiment: BSK_BE3C_IL1a: BioMAP Diversity Plus: BE3C Assay for Interleukin-1 alpha (IL1a) Biomarker Activity (AID 2283016; active = hit-call score of the fitted dose curve at least 0.9, where 1 is the maximum; inactive = score below 0.9); conditions: primary human bronchial epithelial cells; actives raise or lower the signal
How it was run: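 Human primary bronchial epithelial cells (BE3C system) were dosed with compound and IL-1a measured by ELISA 24 h later. Activity was fitted bidirectionally against DMSO baseline; cytotoxicity was tracked in parallel cultures by SRB total-protein staining.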

[12] = read-out: Monocyte Chemoattractant Protein-1 (MCP1), CCL2 (gene 6347); experiment: BSK_3C_MCP1: BioMAP Diversity Plus: 3C Assay for Monocyte Chemoattractant Protein-1 (MCP1) Biomarker Activity (AID 2283017; active = hit-call score of the fitted dose curve at least 0.9, where 1 is the maximum; inactive = score below 0.9); conditions: primary human endothelial cells (HUVEC); actives raise or lower the signal
How it was run: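 ELISA read-out of MCP-1 from human umbilical vein endothelial cell cultures harvested 24 h post-dosing. Gain or loss of signal was fitted relative to DMSO.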

[13] = target: Retinoic acid receptor alpha (Homo sapiens) (UniProt P10276); experiment: ATG_RARa_TRANS: Attagene TRANS-FACTORIAL HepG2 Assay for human Retinoic Acid Receptor alpha (RARa) (AID 2283005)
Retinoic acid receptor alpha (Homo sapiens), sequence (P10276 whole entry, looked up, the tested form may be a part): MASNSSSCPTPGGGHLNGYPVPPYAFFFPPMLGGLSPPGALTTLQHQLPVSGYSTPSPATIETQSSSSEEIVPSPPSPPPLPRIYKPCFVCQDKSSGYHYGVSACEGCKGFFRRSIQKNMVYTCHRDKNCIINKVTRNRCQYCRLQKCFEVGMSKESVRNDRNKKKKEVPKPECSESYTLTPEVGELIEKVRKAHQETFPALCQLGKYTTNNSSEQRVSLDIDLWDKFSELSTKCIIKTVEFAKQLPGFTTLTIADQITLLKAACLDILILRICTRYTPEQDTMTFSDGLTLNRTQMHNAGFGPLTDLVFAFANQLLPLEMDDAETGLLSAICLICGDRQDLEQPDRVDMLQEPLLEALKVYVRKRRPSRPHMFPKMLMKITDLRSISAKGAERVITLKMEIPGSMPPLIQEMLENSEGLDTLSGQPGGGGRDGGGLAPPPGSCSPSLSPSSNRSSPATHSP
How it was run: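 HepG2 transiently transfected with multiplex GAL4-UAS reporter units including a human RARa–GAL4 chimera; 24 h compound exposure. Reporter mRNA quantified by RT-PCR, 6-FAM labeling and capillary electrophoresis; gain of signal versus DMSO.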

[14] = target: Estrogen-related receptor gamma (Homo sapiens) (UniProt P62508); experiment: ATG_ERRg_TRANS: Attagene TRANS-FACTORIAL HepG2 Assay for human Estrogen-Related Receptor gamma (ERRg) (AID 2282977); conditions: HepG2 Attagene TRANS reporter, ERRg transactivation;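 also: hits increase reporter signal over DMSO so potencies reflect activators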
Estrogen-related receptor gamma (Homo sapiens), sequence (P62508 whole entry, looked up, the tested form may be a part): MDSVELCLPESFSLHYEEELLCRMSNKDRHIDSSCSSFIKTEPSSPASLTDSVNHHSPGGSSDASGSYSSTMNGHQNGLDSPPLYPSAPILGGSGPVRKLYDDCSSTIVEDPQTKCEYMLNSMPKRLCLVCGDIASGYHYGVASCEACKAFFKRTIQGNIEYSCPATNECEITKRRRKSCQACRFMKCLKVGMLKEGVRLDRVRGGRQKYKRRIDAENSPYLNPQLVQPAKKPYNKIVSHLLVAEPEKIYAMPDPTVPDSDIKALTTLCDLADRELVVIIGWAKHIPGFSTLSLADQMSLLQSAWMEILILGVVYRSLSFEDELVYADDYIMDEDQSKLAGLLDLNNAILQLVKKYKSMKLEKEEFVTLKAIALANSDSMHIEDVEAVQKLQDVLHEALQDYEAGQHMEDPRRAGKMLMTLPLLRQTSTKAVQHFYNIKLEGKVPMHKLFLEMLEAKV
How it was run: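 HepG2 cells transiently transfected with multiplexed GAL4-UAS reporter units and chimeric NR-Gal4 constructs were exposed to test chemicals for 24 h. Reporter mRNA was measured by RT-PCR, 6-FAM primer extension, HpaI digestion and capillary electrophoresis; gain-of-signal versus DMSO.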

[15] = target: Oxysterols receptor LXR-alpha (Homo sapiens) (UniProt Q13133); experiment: ATG_LXRa_TRANS: Attagene TRANS-FACTORIAL HepG2 Assay for human Liver X Receptor alpha (LXRa) (AID 2282980); conditions: HepG2 Attagene TRANS reporter, LXRa transactivation
Oxysterols receptor LXR-alpha (Homo sapiens), sequence (Q13133 whole entry, looked up, the tested form may be a part): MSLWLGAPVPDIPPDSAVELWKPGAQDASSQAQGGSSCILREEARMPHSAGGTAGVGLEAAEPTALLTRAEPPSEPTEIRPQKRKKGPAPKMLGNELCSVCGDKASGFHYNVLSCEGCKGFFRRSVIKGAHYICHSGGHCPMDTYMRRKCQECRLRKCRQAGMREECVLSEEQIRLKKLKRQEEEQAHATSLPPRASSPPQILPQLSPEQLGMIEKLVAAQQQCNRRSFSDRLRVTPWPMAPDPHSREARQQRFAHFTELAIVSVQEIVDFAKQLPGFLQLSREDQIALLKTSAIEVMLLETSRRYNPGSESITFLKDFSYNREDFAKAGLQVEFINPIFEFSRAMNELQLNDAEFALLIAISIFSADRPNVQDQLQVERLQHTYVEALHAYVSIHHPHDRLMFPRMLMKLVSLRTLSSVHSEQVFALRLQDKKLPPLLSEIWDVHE
How it was run: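 Transfect HepG2 with GAL4-UAS multiplex reporter constructs (TRANS format, chimeric receptor-GAL4); treat 24 h; extract RNA, reverse-transcribe, PCR-amplify, FAM-label, HpaI-digest; resolve fragments by capillary electrophoresis. Upward response vs DMSO.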

[16] = CCTE_Harrill_HTTr_Apoptosis_MCF7: CCTE's 6-hour Apoptosis Assessment for the High-Throughput Transcriptomics (HTTr) Platform, in MCF-7 cells cultured in DMEM + 10% fetal bovine serum, Harrill Lab (AID 2284011; active = hit-call score of the fitted dose curve at least 0.9, where 1 is the maximum; inactive = score below 0.9)
How it was run: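 MCF-7 (DMEM + 10% FBS), 384-well; 8-pt dilution series, 6 h chemical exposure; caspase-3/7 activation via CellEvent Caspase 3/7 Green, HCI; bidirectional fit vs DMSO.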

[17] = CCTE_Harrill_HTTr_CellCount_MCF7: CCTE's Cell Proliferation Assessment for the High-Throughput Transcriptomics (HTTr) Platform, Harrill Lab (AID 2284012);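 also: cells exposed to compound for six hours; intended direction is loss of nuclei count meaning fewer cells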
How it was run: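 MCF-7 cells were exposed for 6 h to an eight-point dilution series; Hoechst-labeled nuclei were counted by high content imaging. Curves were fitted bidirectionally against DMSO as negative control and baseline, with signal loss indicating reduced cell count.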

[18] = target: Estrogen receptor beta (Homo sapiens) (UniProt Q92731); experiment: OT_ER_ERbERb_1440: Odyssey Thera (OT) 24-hour HEK293T Protein-Complementation Assay for Estrogen Receptor-beta/-beta Homodimer (AID 2283380);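 also: scored as signal increase over DMSO baseline for both agonists and antagonists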
Estrogen receptor beta (Homo sapiens), sequence (Q92731 whole entry, looked up, the tested form may be a part): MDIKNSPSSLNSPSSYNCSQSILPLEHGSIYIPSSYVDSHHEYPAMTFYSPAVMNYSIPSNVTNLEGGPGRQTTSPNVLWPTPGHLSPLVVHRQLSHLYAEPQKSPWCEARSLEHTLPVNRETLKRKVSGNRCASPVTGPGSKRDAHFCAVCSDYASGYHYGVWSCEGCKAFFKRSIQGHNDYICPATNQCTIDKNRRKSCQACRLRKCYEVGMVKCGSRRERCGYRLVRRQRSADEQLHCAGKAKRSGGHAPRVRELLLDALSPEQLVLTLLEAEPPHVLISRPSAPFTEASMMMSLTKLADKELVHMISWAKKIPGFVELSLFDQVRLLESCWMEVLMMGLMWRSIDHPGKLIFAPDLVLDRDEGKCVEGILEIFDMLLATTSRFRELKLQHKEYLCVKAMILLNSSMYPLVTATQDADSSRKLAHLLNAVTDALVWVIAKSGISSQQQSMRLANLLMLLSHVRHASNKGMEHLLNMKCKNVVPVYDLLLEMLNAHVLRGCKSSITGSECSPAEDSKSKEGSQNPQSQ
How it was run: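 HEK293T cells stably expressing ER beta LBD (aa 310-547) homodimer fragment-complementation reporter, dosed 24 h. Cells formaldehyde-fixed, Draq5-stained; gain in nuclear (agonist) or nuclear plus cytoplasmic (antagonist) fluorescence versus DMSO read by laser scanning cytometry.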

[19] = ACEA_AR_agonist_AUC_viability: ACEA Biosciences xCELLigence Real-Time Cell Analysis on Androgen Receptor Agonism for Viability (AID 2283775)
How it was run: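 Read-out is area under the impedance curve at 80 h post-dose in 22Rv1 cells, with DMSO as baseline and signal loss taken as reduced viability. Compounds ran in duplicate from 100 uM final.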

Measured: AC50

E-selectin (Homo sapiens), sequence (P16581 whole entry, looked up): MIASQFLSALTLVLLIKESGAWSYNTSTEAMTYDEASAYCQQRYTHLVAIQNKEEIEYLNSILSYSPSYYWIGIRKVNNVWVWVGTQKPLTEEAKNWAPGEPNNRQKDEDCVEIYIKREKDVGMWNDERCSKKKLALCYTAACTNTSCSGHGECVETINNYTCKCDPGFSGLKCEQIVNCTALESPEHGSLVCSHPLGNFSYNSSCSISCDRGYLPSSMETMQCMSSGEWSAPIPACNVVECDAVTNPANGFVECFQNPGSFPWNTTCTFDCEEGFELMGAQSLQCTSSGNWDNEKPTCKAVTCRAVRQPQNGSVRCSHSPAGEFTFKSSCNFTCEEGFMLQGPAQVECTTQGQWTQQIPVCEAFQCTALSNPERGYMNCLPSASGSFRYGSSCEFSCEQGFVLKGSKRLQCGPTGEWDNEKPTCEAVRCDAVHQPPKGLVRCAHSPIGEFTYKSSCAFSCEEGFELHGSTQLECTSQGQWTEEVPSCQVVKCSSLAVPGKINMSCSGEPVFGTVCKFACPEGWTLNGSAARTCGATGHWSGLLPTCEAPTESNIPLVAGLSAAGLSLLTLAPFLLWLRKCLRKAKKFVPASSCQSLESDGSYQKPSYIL

c1ccc(Nc2ccc3ccccc3c2)cc1
inactive: [2] | [3] | [4] | [8]
active: [1] 4.65 µM | [5] 32.9 µM | [6] 20 µM | [7] 34.8 µM | [9] 23.6 µM | [10] 13.8 µM | [11] 20 µM | [12] 26 µM

N#CCCCl
inactive: [13]

O=[N+]([O-])C=Cc1ccccc1
active: [5] 4.68 µM | [6] 5.53 µM | [7] 6.25 µM | [8] 9.12 µM | [9] 1.37 µM | [10] 6.94 µM | [11] 2.28 µM | [12] 7.71 µM
inactive: [2] | [14]

O=C(O)c1cc[c]([Hg][Cl])cc1
inactive: [1]

C[N+](C)(C)CC(=O)O
inactive: [1] | [15] | [16] | [17]

C[N+](C)=CCl
inactive: [1] | [3] | [13]

CCOC(=O)COc1ccc(Cl)cc1Cl
inactive: [3] | [16] | [17]

CC(C)c1ccc(O)cc1
inactive: [14] | [19]
active: [18] 50 µM

COC(=O)COc1ccc(Cl)cc1Cl
inactive: [2] | [14]

COCC(=O)N(c1c(C)cccc1C)N1CCOC1=O
inactive: [2] | [4] | [5] | [6] | [7] | [8] | [9] | [10] | [11] | [12]

Nc1ccc(-c2ccc(N)c(N)c2)cc1N
active: [5] 5.26 µM | [10] 8.29 µM
inactive: [4] | [6] | [7] | [8] | [13] | [9] | [11] | [12]

O=C(O)CCl
inactive: [14] | [18] | [19]

Nc1ccccc1
inactive: [15] | [19] | [16] | [17]

N#CC(c1ccccc1)c1ccccc1
inactive: [2] | [4]

CN(C)CCC#N
inactive: [15] | [13] | [16]

CCCCOP(=O)(O)OCCCC
inactive: [1] | [4] | [15]

c1ccc2c(c1)CCCC2
inactive: [1] | [3] | [4] | [18] | [19]
